Screening data: PubChem, National Center for Advancing Translational Sciences (NCATS)
mTORC1 inh: reduces mTORC1 signaling in Tsc2 and p53 null MEF cells. Potency, µM (series often up to 38.3 µM), for inactives: at the top dose activity change, negative = inhibition, actives largely listed as inhibitors. hit rate 0.78% among 44,000. Tsc2-/- p53-/- MEF, phospho-rpS6 immunofluorescence/PI, 24 h;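 note: potency is the fitted concentration of half-maximal effect; plate controls were DMSO for no effect and rapamycin for full effect; nearly all actives have a fitted effect of over 50% in size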
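Tsc2-/-, p53-/- MEFs (empty-vector stable line) in DMEM + 10% FBS were treated with compounds 24 h at 37 degree Celsius, fixed, and immunostained for phospho-rpS6 (Alexa-488) with propidium iodide counterstain. Laser-scanning cytometry gave % positive cells, normalized against 7.5 nM rapamycin and DMSO.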
PMP22 txn: modulates PMP22 transcription in S16 Schwann cells; S16 Pmp22-F2sN Schwann cells, FLuc/NLuc coincidence luminescence, 24 h; Potency, µM (series often up to 57.5 µM), for the others: at the top dose activity change, negative = inhibition, hits mostly inhibitors; hit rate 2% among 43,000; active = clear falling dose curves in both reporters; inconclusive = both reporters move, but less clearly or upward; inactive = either reporter flat; the % is the NLuc reporter signal; note: potency is the fitted concentration of half-maximal effect; % is set by controls: 0 for no effect and ±100 for the full control effect
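S16(c9) Schwann cells with FLuc/NLuc coincidence reporter in the Pmp22 3' UTR; compounds pin-transferred, 24 h at 37C. Dual-luciferase read: FLuc first, then NLuc after Stop&Glo, each 10 min at room temperature.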
SKOV3 invasion: inhibitors of ovarian cancer cell adhesion and invasion in omental model; SKOV3ip1-GFP adhesion/invasion on 3D omental model, fluorescence; hit rate 0.1% among 46,000; Potency, µM (titrated, usually from 45.8 µM), for the others: top-dose activity change, negative = inhibition, usual class: inhibitors;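 note: potency is the fitted concentration of half-maximal effect; plate controls were DMSO wells for no effect and tomatine positive control wells for full effect; nearly all actives have a fitted effect of over 65% in size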
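qHTS, 4-pt dose (0.36-46 umol/L); SKOV3ip1-GFP, 1,200 cells/well, no FBS; primary omental fibroblast/mesothelial co-culture 48 h pre-grown; 2 h RT + 16 h 37 C; PBS wash, 4% PFA; GFP count 488/509 nm.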
p53null 39C tox: selectivity test: cytotoxicity in p53 null cells, nonpermissive temperature; hit rate 0.97% among 55,000; H1299 p53-null (neo) cells, 39C, ATPlite viability, 24 h; Potency, µM (series often up to 46.1 µM), inactives show at the highest dose activity, negative = cell killing, usual class: cytotoxic; AID 904;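 note: potency is the fitted concentration of half-maximal effect; 0% = DMSO only and -100% = full killing by 100 µM tamoxifen; nearly all actives have a fitted effect of over 50% in size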
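Cells seeded at 600/well, 37C overnight. Compound added (up to 46 uM), plates shifted to 39C for 24 hr. ATPlite added, luminescence read after 20 min at room temperature.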
S16 F2sN tox: cytotoxicity in S16 Pmp22-F2sN Schwann cells. S16 Pmp22-F2sN Schwann cells (luciferase reporters placed in the Pmp22 gene) viability, CellTiter-Glo, 24 h. Potency, µM (doses to about 57.5 µM), inactives show at the highest dose activity change, negative = cytotoxicity, hits mostly cytotoxic. hit rate 0.48% among 43,000; note: potency is the fitted concentration of half-maximal effect; % is set by controls: 0 for no effect and ±100 for the full control effect; nearly all actives have a fitted effect of over 65% in size
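Seed 500-1,000 S16 Pmp22-F2sN cells per well in phenol-red-free DMEM with 10% heat-inactivated FBS; pin-add 23 nL compound; incubate 24 h at 37C; add CellTiter-Glo, wait 15 min protected from light; read luminescence.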
p53null 32C kill: kills p53 null cells at the permissive temperature | H1299-neo p53 null cells, ATP luminescence, 24 h, 32C | Potency, µM (top dose mostly 46.1 µM), for the others: at the highest dose activity change, negative = cytotoxicity, hits mostly cytotoxic | hit rate 0.62% among 55,000;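 note: potency is the fitted concentration of half-maximal effect; 0% = DMSO only and -100% = full killing by 100 µM tamoxifen; nearly all actives have a fitted effect of over 55% in size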
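Luminescent ATP readout gave cell viability of p53-null H1299-neo cells after a 24 h compound exposure at the permissive 32C. Titrations ran up to 46 uM, and AC50s were fitted with the standard Hill equation.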
NLuc sat counter: NanoLuc enzyme inhibition artifact for PMP22 screen | AID 1508638 | Potency, µM (top dose mostly 57.5 µM), inactives show at the top dose activity change, negative = inhibition, hits mostly inhibitors | Secreted NLuc enzyme (filtered S16 cell medium), Nano-Glo luminescence | shares compounds with PMP22 txn | hit rate 4% among 690; note: potency is the fitted concentration of half-maximal effect; % is set by controls: 0 for no effect and ±100 for the full control effect
NLuc Km ctr: NanoLuc inhibition at Km substrate, PMP22 artifact check; hit rate 5% among 690; secreted NLuc enzyme, coelenterazine luminescence, Km conditions; shares compounds with PMP22 txn; Potency, µM (doses to about 57.5 µM), inactives show at the top dose activity change, negative = inhibition, hits mostly inhibitors; note: potency is the fitted concentration of half-maximal effect; % is set by controls: 0 for no effect and ±100 for the full control effect
FLuc counter: inhibits firefly luciferase, PMP22 counter-screen. shares compounds with PMP22 txn. purified P. pyralis FLuc, luminescence, 10 min. Potency, µM (highest dose often 57.5 µM), inactives show at the top dose activity, negative = inhibition, actives largely listed as inhibitors. 690 tested, under 10 active; note: % of control where 0% means no effect
Target sequence (P08659 whole entry, looked up): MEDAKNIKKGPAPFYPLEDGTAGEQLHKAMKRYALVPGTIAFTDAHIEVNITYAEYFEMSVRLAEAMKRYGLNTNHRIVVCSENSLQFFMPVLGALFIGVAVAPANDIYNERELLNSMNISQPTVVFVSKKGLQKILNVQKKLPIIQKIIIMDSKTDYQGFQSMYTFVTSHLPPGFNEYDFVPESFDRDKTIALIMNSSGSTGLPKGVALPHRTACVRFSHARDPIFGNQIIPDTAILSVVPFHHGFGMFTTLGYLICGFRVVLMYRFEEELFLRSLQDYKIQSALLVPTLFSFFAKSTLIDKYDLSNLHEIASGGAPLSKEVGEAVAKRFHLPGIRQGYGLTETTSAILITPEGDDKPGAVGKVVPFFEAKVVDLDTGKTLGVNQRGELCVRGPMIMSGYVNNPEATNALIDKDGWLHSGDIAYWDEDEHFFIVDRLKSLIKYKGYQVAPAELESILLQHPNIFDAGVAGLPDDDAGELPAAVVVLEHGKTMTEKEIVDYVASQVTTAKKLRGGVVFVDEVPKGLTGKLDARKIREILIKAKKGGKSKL
S16 F2sN tox cnf: S16 Schwann cell cytotoxicity, confirmatory. shares compounds with PMP22 txn. S16 Schwann cells viability, CellTiter-Glo ATP luminescence, 24 h. Potency, µM (highest dose often 57.5 µM), without a hit: at the top dose activity change, negative = viability loss, most hits filed as cytotoxic. hit rate 7% among 690; note: potency is the fitted concentration of half-maximal effect; % is set by controls: 0 for no effect and ±100 for the full control effect
PMP22 txn cnf: confirmation of modulators of PMP22 gene transcription in S16 cells | Potency, µM (titrated, usually from 57.5 µM), without a hit: at the highest dose activity change, negative = inhibition, hits mostly inhibitors | shares compounds with PMP22 txn | S16 Schwann cells Pmp22-F2sN, dual luciferase, 24 h | hit rate 22% among 690 | AID 1508646; active = clear falling dose curves in both reporters; inconclusive = both reporters move, but less clearly or upward; inactive = either reporter flat; the % is the FLuc reporter signal; note: potency is the fitted concentration of half-maximal effect
Active calls of the source: *; i = inactive; ? = inconclusive; . = no result shown. Compounds with a hit are over-represented: about 3.1% of the library has one in this group of screens. Unless noted, calls come from the whole dose curve; as a rule, active = well fitted curve in the direction sought with a large enough effect; inconclusive = small, poorly fitted or top-dose-only effect, or another doubt; inactive = no such curve, though single readings can be large; an effect the other way counts as inactive or inconclusive.

SMILES	mTORC1 inh	PMP22 txn	SKOV3 invasion	p53null 39C tox	S16 F2sN tox	p53null 32C kill	NLuc sat counter	NLuc Km ctr	FLuc counter	S16 F2sN tox cnf	PMP22 txn cnf
COCCCn1c(=N)c(C(=O)NCc2ccco2)cc2c(=O)n3cccc(C)c3nc21	2%	14µM*	i	15%	6%	4%	-7%	1%	1%	?	?
Cc1ccc(NC(=O)N(Cc2cn(C)c3ccccc23)C2CCCCC2)cc1C	-1%	11µM*	i	?	?	7%	14µM*	?	?	2%	?
Cc1ccc(OCCSc2nc3ccc(NC(=O)c4ccc5c(c4)OCO5)cc3s2)cc1	-4%	14µM*	6%	-3%	0%	-11%	-3%	1%	-2%	?	?
CCc1ccc(S(=O)(=O)c2nnn3c2nc(N(CC)Cc2ccccc2)c2cc(Cl)ccc23)cc1	-3%	6.7µM*	0%	-8%	-11%	2%	-1%	2%	4%	5%	-14%
Nc1nc(NCCNc2ncc(-n3ccnc3)c(-c3ccc(Cl)cc3Cl)n2)ccc1[N+](=O)[O-]	.	.	-7%	.	.	.	.	.	.	.	.
C=CCOc1c(Br)cc(CNc2ccc(NC(=O)C(C)C)cc2)cc1OCC	.	.	.	.	.	-24%	.	.	.	.	.
CCOc1ccccc1OCCNC(C)Cc1ccc(OC)c(S(N)(=O)=O)c1 (configuration not stated)	.	.	12%	.	.	.	.	.	.	.	.
Cc1cc(Nc2cccc(Br)c2)n2c(nc3ccccc32)c1C#N	-5%	9µM*	i	-25%	?	-17%	-18%	?	7%	10%	?
CC=C1NC(=O)[C@H]2CSSCCC=C[C@H](CC(=O)N[C@H](C(C)C)C(=O)N2)OC(=O)[C@H](C(C)C)NC1=O	.	.	-15%	.	.	.	.	.	.	.	.
Fc1ccc(Nc2c3c(nc4ccccc24)CCC3)cc1	-14%	14µM*	-7%	?	-4%	-4%	?	7%	10%	-20%	18µM*
Cc1oc(-c2ccc(Cl)cc2)nc1CN1CCCC(C(=O)NCCc2ccccc2)C1 (configuration not stated)	4%	19µM*	2%	-2%	-13%	-4%	-10%	-15%	-20%	?	-29%
Nc1ncnc2c1c(-c1cccc(OCc3ccccc3)c1)cn2C1CC(CN2CCC2)C1 (configuration not stated)	.	.	3%	.	.	.	.	.	.	.	.
COCCCn1c(=N)c(C(=O)NCC2CCCO2)cc2c(=O)n3cccc(C)c3nc21 (configuration not stated)	.	.	.	.	.	6%	.	.	.	.	.
Cc1ccc(O)c(-c2n[nH]c3c2C(c2ccc(F)cc2)N(Cc2ccco2)C3=O)c1 (configuration not stated)	5%	20µM*	?	?	-17%	26%	-15%	?	-3%	13%	-26%
O=C(CCCCCCC(=O)Nc1cccnc1)NO	.	.	-19%	.	.	.	.	.	.	.	.
CCOc1ccc(NC(=O)NCCN2CCN(c3cc(Cl)ccc3C)CC2)cc1	-11%	?	9%	-11%	-7%	8%	.	.	.	.	.
CCCNC(=O)c1cnn2c(C)c(Cc3c(C)cc(C)cc3C)c(C)nc12	2%	16µM*	-2%	7%	?	21%	?	22µM*	-2%	-15%	?
CCCCC[C@H](O)C=C[C@H]1[C@H](O)CC(=O)[C@H]1CC=CCCCC(=O)O	.	.	-16%	.	.	.	.	.	.	.	.
CCCOc1ccc(CN2C(=O)C(=O)c3cccc(C)c32)cc1	?	11µM*	?	?	-7%	67%	?	?	-16%	?	?
CCN(CC)S(=O)(=O)c1ccc2c(c1)c(=O)c(C(=O)NCc1ccccc1)cn2C	-8%	?	5%	13%	-1%	8%	.	.	.	.	.
COc1cc2c(cc1OC)C(COc1ccc3c(C)cc(=O)oc3c1)N(C(=O)c1ccc(C)cc1)CC2 (configuration not stated)	-9%	?	10%	6%	?	10%	-11%	1%	2%	0%	?
Oc1ccc(-c2ccc(-c3cc(Nc4cccc(CNC5CC5)c4)n[nH]3)cc2)c(O)c1	.	.	20%	.	.	.	.	.	.	.	.
COc1ccc(CC(=O)Nc2sc3c(c2C(=O)Nc2cccc(C)c2)CCCCC3)cc1	9.3µM*	10µM*	-1%	?	25µM*	-13%	-15%	6%	-13%	?	?
CCc1c(C)sc2c1CCN(Cc1ccc(C#N)cc1)C2c1ccccc1 (configuration not stated)	13%	?	-1%	-16%	?	-3%	.	.	.	.	.
